Here are results for 5 compounds from PubChem BioAssay.

Experiment [1] in a line: compounds binding Alexa647 anti-His antibody – biochemical, small-molecule microarray, 635 nm fluorescence, artefact control for SMM control protein annotation, primary screen (AID 1128).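 Further: score merges feature fluorescence with signal-to-noise for each printed compound spot.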 To be noted: higher = more signal.
Experiment [2] relates to Human papillomavirus type 1a E7 protein (residues 1-88). The experiment can be described thus: HPV1a E7 small-molecule binders, primary screen, biochemical, small-molecule microarray, residues 1-88, 635 nm (AID 1129). To be noted: small-molecule microarray binding, fluorescence 635 nm; higher = more signal.
The target in experiment [3] is Focal adhesion kinase 1 (Homo sapiens) (UniProt Q05397). The experiment can be described thus: PTK2 protein binding on printed compound slides – biochemical, small-molecule microarray, 635/667 nm fluorescence, BSA, DTT, primary screen (AID 1130).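 Further: composite of spot emission at 667 nm and signal to noise over triplicate slides.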 The note with it: 635 nm fluorescence, higher = more signal.
Focal adhesion kinase 1 (Homo sapiens), sequence (Q05397 whole entry, looked up): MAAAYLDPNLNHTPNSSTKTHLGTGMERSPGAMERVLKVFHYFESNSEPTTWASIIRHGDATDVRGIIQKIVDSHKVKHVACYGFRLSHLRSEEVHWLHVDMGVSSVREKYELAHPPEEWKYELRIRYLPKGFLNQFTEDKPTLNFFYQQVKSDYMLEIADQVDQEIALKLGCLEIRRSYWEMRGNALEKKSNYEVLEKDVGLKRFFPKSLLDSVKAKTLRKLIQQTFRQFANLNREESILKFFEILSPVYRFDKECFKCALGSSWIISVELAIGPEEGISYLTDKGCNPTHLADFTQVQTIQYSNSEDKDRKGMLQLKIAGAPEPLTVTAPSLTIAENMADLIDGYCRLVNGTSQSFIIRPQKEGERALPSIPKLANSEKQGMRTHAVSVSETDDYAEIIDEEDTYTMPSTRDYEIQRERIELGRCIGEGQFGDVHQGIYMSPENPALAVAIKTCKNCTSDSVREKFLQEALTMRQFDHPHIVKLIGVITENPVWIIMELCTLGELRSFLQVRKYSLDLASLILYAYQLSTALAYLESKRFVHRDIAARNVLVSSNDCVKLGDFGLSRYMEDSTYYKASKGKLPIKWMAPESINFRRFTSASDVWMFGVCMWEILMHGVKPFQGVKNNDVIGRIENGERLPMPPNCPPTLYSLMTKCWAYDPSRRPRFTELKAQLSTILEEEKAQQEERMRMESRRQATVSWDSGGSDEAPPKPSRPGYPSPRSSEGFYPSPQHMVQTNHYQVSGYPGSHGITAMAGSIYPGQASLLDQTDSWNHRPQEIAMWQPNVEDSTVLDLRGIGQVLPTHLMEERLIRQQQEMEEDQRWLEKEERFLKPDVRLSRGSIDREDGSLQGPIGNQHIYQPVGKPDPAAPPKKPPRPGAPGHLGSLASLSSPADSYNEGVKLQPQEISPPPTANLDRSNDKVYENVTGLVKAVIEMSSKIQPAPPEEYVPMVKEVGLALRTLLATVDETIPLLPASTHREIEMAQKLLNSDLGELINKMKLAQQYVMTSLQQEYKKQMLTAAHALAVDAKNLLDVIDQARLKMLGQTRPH
Experiment [4] concerns Fibrinogen (Alexa647-labelled). Kind of experiment: Alexa647-fibrinogen binding to printed small molecules – biochemical, small-molecule microarray, 635/667 nm fluorescence, artefact control for SMM control-protein annotation, profiling panel (AID 1131).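 Further: z-score merges 667 nm fluorescence with per-spot signal-to-noise over triplicate slides.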 The note with it: fibrinogen-A647 binding fluorescence, higher = more signal.
For experiment [5], the target named is Follistatin (Homo sapiens) (UniProt P19883). The experiment can be described thus: FST protein binding to printed compounds – biochemical, small-molecule microarray, 635/667 nm fluorescence, primary screen (AID 1132). To be noted: 635 nm fluorescence, higher = more signal.
Follistatin (Homo sapiens), sequence (P19883 whole entry, looked up): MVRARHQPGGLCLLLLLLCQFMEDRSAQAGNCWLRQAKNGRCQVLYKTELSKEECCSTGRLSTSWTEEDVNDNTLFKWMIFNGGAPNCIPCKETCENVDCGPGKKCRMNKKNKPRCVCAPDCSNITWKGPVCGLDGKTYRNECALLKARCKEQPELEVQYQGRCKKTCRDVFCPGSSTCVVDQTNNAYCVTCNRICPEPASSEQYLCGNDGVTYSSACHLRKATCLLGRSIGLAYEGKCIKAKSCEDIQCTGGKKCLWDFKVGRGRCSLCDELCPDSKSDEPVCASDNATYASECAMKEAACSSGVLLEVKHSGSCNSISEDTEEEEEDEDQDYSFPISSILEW
Experiment [6] deals with Fibroblast growth factor 2 (Homo sapiens) (UniProt P09038). The experiment can be described thus: basic fibroblast growth factor binding to printed compounds – biochemical, small-molecule microarray, 635/667 nm fluorescence, primary screen (AID 1133). The note with it: FGF2, fluorescence 635/667, higher = more signal.
Fibroblast growth factor 2 (Homo sapiens), sequence (P09038 whole entry, looked up): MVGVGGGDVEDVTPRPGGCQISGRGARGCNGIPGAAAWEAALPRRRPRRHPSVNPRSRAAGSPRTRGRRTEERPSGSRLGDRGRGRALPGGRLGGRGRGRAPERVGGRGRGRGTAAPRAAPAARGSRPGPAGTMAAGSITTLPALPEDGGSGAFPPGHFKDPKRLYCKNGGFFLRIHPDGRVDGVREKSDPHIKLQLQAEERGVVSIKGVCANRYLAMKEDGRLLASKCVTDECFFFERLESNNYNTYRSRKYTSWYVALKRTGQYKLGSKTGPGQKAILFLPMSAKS
Experiment [7] in a line: JC-1 mitochondrial potential readout, lung cancer cells – cell-based, A549, JC-1 fluorescence, basal, 24 h, 100 nL, profiling panel (AID 1138).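 Further: A549 lung adenocarcinoma cells under basal conditions with no added stimulus; test concentration not given here.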 The note with it: higher = more signal.
For another experiment, the system named is Lefty1. Kind of experiment: Lefty1 protein binding to printed compounds – biochemical, small-molecule microarray, 635/667 nm fluorescence, primary screen (AID 1139). The note with it: fluorescence 635/667, higher = more signal.
In experiment [8] the test system is wheat germ agglutinin (Triticum aestivum), Alexa647-labelled. The experiment can be described thus: Alexa647-WGA lectin binding to printed small molecules – biochemical, small-molecule microarray, 635/667 nm fluorescence, artefact control for SMM control-protein annotation, profiling panel (AID 1140).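 Further: score merges 667 nm feature emission with signal to noise over triplicate slides.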 The note with it: WGA-A647 binding, 635 nm fluorescence, higher = more signal.

Experiment [9] addresses Luciferin 4-monooxygenase (Photinus pyralis) (UniProt P08659). Kind of experiment: inhibition of purified Photinus pyralis luciferase – biochemical, luminescence, purified enzyme, 2006 set, primary screen (AID 1141).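 Further: cell-free assay with purified firefly luciferase at 100 ng per well in PBS; test concentration not given here.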 To be noted: purified firefly luciferase, SteadyGlo luminescence, 30 min; higher = more signal, called active from +8 up or from −8 down.
In experiment [10] the test system is Wnt5a (protein binding on small-molecule microarray). Kind of experiment: small molecules binding Wnt5a protein – biophysical, small-molecule microarray, 635/667 nm fluorescence, primary screen (AID 1142).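 Further: fluorescence read at 667 nm with signal to noise per printed feature.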 The note with it: 635 nm fluorescence, higher = more signal.
Experiment [11] is described as follows: ATP-based viability of Huh7 replicon cells – cell-based, CellTiter-Glo luminescence, basal, 48 h, cytotoxicity control for HCV replication inhibitor project, primary screen (AID 1143).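 Further: Huh7 hepatoma cells carrying a hepatitis C replication reporter with no stimulus; test concentration not given here.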 To be noted: higher = more signal, called active from +8 up or from −8 down.
The nature of experiment [12]: Pseudomonas biofilm growth suppression – PAO1 strain, BacTiter-Glo luminescence, LB-PBS, primary screen (AID 1144). The note with it: P. aeruginosa PAO1 biofilm, 12 h, higher = more signal.
The nature of experiment [13]: basal CRE-LacZ reporter activity in PC12 – cell-based, unstimulated, primary screen (AID 1145). The note with it: no forskolin, luminescence, 4.5 h, higher = more signal, called active from +8 up or from −8 down.
A short description of experiment [14]: forskolin-driven CRE-LacZ activity in PC12 – cell-based, CRE-LacZ reporter, forskolin-stimulated, primary screen (AID 1146).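 Further: PC12 cells with 6xCRE LacZ reporter stimulated by forskolin 10 µM; beta-galactosidase reporter signal reflecting CREB driven transcription.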 To be noted: luminescence, 4.5 h, higher = more signal, called active from +8 up or from −8 down.
Experiment [15] concerns the target Streptavidin (Streptomyces avidinii) (UniProt P22629). Kind of experiment: compounds binding control protein streptavidin – biophysical, small-molecule microarray, 635/667 nm fluorescence, artefact control for SMM compound annotation, primary screen (AID 1147).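 Further: signal reflects streptavidin binding to arrayed compounds as a control protein.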 The note with it: higher = more signal.
A short description of experiment [16]: probe aInhba binding on compound microarray – biochemical, small-molecule microarray, 635/667 nm fluorescence, primary screen (AID 1148).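 Further: score merges 667nm spot fluorescence with signal-to-noise for antibody binding to printed compounds.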 To be noted: higher = more signal.
For experiment [17], the target named is Torsin-1A (Homo sapiens) (UniProt O14656). The experiment can be described thus: TOR1A wild-type binding on microarray – cell lysate, small-molecule microarray, lysate, 635/667 nm, primary screen (AID 1149). The note with it: COS7 hTOR1A-WT lysate, 635 nm fluorescence, higher = more signal.
Torsin-1A (Homo sapiens), sequence (O14656 whole entry, looked up): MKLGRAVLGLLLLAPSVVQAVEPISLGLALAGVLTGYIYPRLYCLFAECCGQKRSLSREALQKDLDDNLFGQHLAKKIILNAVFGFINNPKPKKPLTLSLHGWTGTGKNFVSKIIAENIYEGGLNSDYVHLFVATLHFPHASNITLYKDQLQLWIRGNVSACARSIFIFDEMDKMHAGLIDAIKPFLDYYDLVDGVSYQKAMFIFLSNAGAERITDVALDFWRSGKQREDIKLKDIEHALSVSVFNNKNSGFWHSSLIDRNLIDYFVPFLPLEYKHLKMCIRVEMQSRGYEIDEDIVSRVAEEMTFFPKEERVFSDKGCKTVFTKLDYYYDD
The target is the same in experiment [18]. Kind of experiment: torsin A mutant lysate binding on microarrays – cell lysate, small-molecule microarray, COS7 lysate, 635/667 nm fluorescence, primary screen (AID 1150).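 Further: score pools 667 nm emission and signal to noise measuring lysate protein binding.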 The note with it: COS7 hTOR1A mutant lysate, 635 nm fluorescence, higher = more signal.
For experiment [19], the system named is Sonic hedgehog protein (Shh). Kind of experiment: Sonic hedgehog microarray binding compounds – biochemical, small-molecule microarray, 635/667 nm fluorescence, primary screen (AID 1151).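 Further: Shh protein binding to compounds spotted on small-molecule microarray slides; score combines spot fluorescence intensity with signal-to-noise across triplicate slides.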 The note with it: 635 nm fluorescence, higher = more signal.

Calls of active or inactive are those of the source. Unless noted, how the calls were made is not given here.

Luciferin 4-monooxygenase (Photinus pyralis), sequence (P08659 whole entry, looked up): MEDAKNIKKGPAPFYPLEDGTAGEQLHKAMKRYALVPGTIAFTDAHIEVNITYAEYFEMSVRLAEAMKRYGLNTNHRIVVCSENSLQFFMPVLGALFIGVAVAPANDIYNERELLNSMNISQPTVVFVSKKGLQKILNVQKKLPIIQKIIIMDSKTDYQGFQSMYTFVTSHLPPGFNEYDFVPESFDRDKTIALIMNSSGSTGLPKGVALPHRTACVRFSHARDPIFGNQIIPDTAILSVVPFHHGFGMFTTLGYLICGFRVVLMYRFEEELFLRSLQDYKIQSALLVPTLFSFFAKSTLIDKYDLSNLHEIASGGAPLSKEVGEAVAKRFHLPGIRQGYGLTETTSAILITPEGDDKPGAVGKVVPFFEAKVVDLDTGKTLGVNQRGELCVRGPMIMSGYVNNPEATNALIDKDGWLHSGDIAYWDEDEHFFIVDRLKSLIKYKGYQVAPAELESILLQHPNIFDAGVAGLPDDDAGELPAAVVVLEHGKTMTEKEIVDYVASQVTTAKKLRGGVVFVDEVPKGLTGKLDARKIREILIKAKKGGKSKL
Streptavidin (Streptomyces avidinii), sequence (P22629 whole entry, looked up): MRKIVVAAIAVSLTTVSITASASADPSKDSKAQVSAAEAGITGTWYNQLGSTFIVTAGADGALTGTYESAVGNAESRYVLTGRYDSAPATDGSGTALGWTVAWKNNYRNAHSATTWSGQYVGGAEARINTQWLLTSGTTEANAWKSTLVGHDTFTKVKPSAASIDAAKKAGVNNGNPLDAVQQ

`CC(=O)NCCCC[C@@H]1NC(=O)[C@@H]2C[C@H](C(=O)O)[C@H](c3ccc(O)cc3)N2C1=O`: the composite z-score was 2.07 in [1]; -1.12 in experiment [2]; -0.58 in [3]; -0.408 in experiment [4]; -0.893 in [5]; -1.15 in [6]. The composite z-score was -1.71 in the experiment on Lefty1; -0.885 in experiment [8]; -0.734 in experiment [10]; -1.04 in [15]; -0.335 in [16]; -2.46 with Torsin-1A (Homo sapiens) [17]. Moreover, the composite z-score with Torsin-1A (Homo sapiens) [18] is -2.19; in experiment [19], -0.96. Further, the z-score in experiment [7] is -0.61; in experiment [9], 0.75 (inactive); in [11], 0.454 (inactive); in experiment [12] it was -0.646 (inactive); in experiment [13], -0.679 (inactive); in experiment [14], 0.407 (inactive).

Consider `CCOC(=O)C1=CC[C@@H](c2ccccc2)N(S(=O)(=O)c2ccc(C)cc2)C1`, for which the composite z-score was -0.416 in [1]; 0.968 in [2]; 0.478 in [3]; -0.364 in experiment [4]; 0.736 in experiment [5]; -0.103 in [6]. Further, the composite z-score with Lefty1 is -0.34; in experiment [8], 0.564; in experiment [10], 0.0639; in experiment [15], 0.342; in [16], 0.0633; in the experiment with Torsin-1A (Homo sapiens) [17], 0.303. For the same compound, the composite z-score in the experiment with Torsin-1A (Homo sapiens) [18] was 0.17; in experiment [19], -0.474. For the same compound, the z-score in experiment [7] was 0.747; in experiment [9], 0.731 (inactive); in experiment [11], -2.28 (inactive); in experiment [12] it was 0.84 (inactive); in [13] it was 0.229 (inactive); in [14] it was 0.368 (inactive).

On to `NC(=O)N1C(=O)C2C(C1=O)C1C=C(CCCO)C2C(c2cccs2)N1Cc1cc2c(cc1Br)OCO2` (stereo not given), for which the composite z-score in experiment [1] is 2.23; in [2], -0.212; in experiment [3], 1.67; in experiment [4], 0.87; in experiment [5], 0.192; in [6], -0.681. Also, the composite z-score with Lefty1 is 0.574; in experiment [8], 0.851; in experiment [10], -0.25; in experiment [15] it was 1.13; in [16], -0.0983; with Torsin-1A (Homo sapiens) [17], -0.164. Besides, the composite z-score with Torsin-1A (Homo sapiens) [18] was 0.279; in experiment [19], 0.0313. The z-score in experiment [7] is 0.707; in experiment [9], -0.062 (inactive); in experiment [11], -0.477 (inactive); in experiment [12], -0.584 (inactive); in experiment [13], 0.424 (inactive); in [14], -0.298 (inactive).

Take `Cc1ccc(F)cc1S(=O)(=O)N[C@@H]1CCN(Cc2ccc(Oc3ccccc3)cc2)C1`: the composite z-score in experiment [1] is 0.258; in experiment [2], -0.922; in [3] it was -0.271; in experiment [4], 0.738; in [5], 1.03; in experiment [6] it was 0.424. The composite z-score in the experiment on Lefty1 is 1.09; in [8] it was 0.853; in experiment [10], -0.123; in experiment [15], -0.235; in experiment [16], -0.0403; in the experiment with Torsin-1A (Homo sapiens) [17], 0.575. For the same compound, the composite z-score with Torsin-1A (Homo sapiens) [18] stood at 0.251; in [19], 1.07. Also, the z-score in [7] is 0.663; in [9], 0.453 (inactive); in experiment [11], -4.83 (inactive); in experiment [12] it was 0.913 (inactive); in experiment [13], 0.677 (inactive); in experiment [14], 0.865 (inactive).

Consider `C=CC[C@H](OC(=O)Nc1ccc(OC)cc1)c1ccc(O)c2ccccc12`, for which the composite z-score in experiment [1] was found to be 1.15; in experiment [2], 1.16; in [3], 0.531; in experiment [4], 0.305; in experiment [5] it was 1.3; in experiment [6], 1.64. The composite z-score is 0.907 with Lefty1; 0.616 in experiment [8]; 0.49 in experiment [10]; 0.855 in experiment [15]; 0.0275 in [16]; 0.51 with Torsin-1A (Homo sapiens) [17]. For the same compound, the composite z-score in the experiment with Torsin-1A (Homo sapiens) [18] was found to be 0.696; in [19], 1.66. For the same compound, the z-score is -1.43 in experiment [7]; -6.26 (inactive) in [9]; -4.26 (inactive) in experiment [11]; -1.4 (inactive) in experiment [12]; 0.935 (inactive) in [13]; 5.57 (inactive) in experiment [14].
